SRC1 inh = SRC1 coactivator transcriptional activity inhibitors, primary screen, cell-based, luminescence. HEK293 GAL4-SRC1 luciferase reporter. inhibition, % at 3.6 µM. 360,000 compounds, 0.12% hits. AID 588354, 2011;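 active = inhibition above the campaign mean plus 3 SD, with each screening campaign given its own cutoff, cut at about 60% in these data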
NCOA3 inh = SRC3 coactivator transcriptional activity inhibitors, primary screen, cell-based, luminescence; inhibition, % at 3.6 µM; 360,000 compounds, 0.17% hits; HEK293 GAL4-SRC3 luciferase reporter;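 active = inhibition above a per-campaign cutoff, the mean of all compounds plus 3 SD, cut at about 60% in these data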;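 also: higher means less SRC3-driven luciferase light from the GAL4 reporter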
SRC2 inh = inhibition of GAL4-SRC2 driven luciferase reporter, primary screen, SRC2 inhibitor project, cell-based, luminescence; Nuclear receptor coactivator 2 (Homo sapiens), Q15596; HEK293 GAL4-SRC2 luciferase reporter; inhibition, % at 9 µM; 370,000 compounds, 0.17% hits; AID 651957, 2012;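 active = inhibition above the mean inhibition of all tested compounds plus 3 SD, set per campaign, cut at about 52% in these data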
COUP-TFII inh = NR2F2 transcriptional activity inhibitors, primary screen, cell-based, luciferase reporter, HEK293T, luminescence. HEK293T NGFI-A luciferase reporter. inhibition, % at 8.6 µM. AID 686940, 2013. 370,000 compounds, 0.7% hits;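 active = inhibition above a per-plate cutoff, mean inhibition of test wells between control levels plus 3 SD, cut at about 38% in these data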;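 also: cells cotransfected with COUP-TFII expression vector driving the NGFI-A reporter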
LRH-1 inv ag = LRH-1 (NR5A2) inverse agonists, primary screen, cell-based, luminescence, HEK293T, StAR-luciferase reporter; 360,000 compounds, 0.13% hits; inhibition, % at 3.6 µM; LRH-1 transfected, 24 h; Nuclear receptor subfamily 5 group A member 2 (Homo sapiens), O00482;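 active = inhibition above the mean inhibition of all tested compounds plus 3 SD, cut at about 73% in these data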
Gal4-VP16 ctr = Gal4-VP16 luciferase reporter inhibitors, counter-screen for COUP-TFII antagonist project, cell-based, luminescence, HEK293; shares compounds with COUP-TFII inh; inhibition, % at 8.5 µM; 2,500 compounds, 25% hits; AID 687007, 2013; in the data active = inhibition above about 13%
COUP-TFII conf = NR2F2 transcriptional activity inhibitors, confirmation, cell-based, luciferase reporter, HEK293, triplicate; AID 687008, 2013; HEK293 NGFI-A luciferase reporter, luminescence; inhibition, % at 8.5 µM; 2,500 compounds, 45% hits; shares compounds with COUP-TFII inh;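 active = mean inhibition over three repeats above a set limit taken from the earlier primary screen, cut at about 38% in these data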
Each line names hits and unclear results; the compound was inactive in the other large screens (follow-up assays come after a bar, where shown). Rows were chosen to be rich in hits. Some 0.81% of all compounds tested hit in one or more screens of this group.

CCOc1ccc(/C=C2\CCC(C3CCCC3)C2=O)cc1OC (stereo not drawn)	none
CC(=O)Nc1ccc(S(=O)(=O)N2CCN=C2SCc2ccc([N+](=O)[O-])cc2)cc1	COUP-TFII inh 48.0 | Gal4-VP16 ctr inactive | COUP-TFII conf inactive
CN=c1sc2c(n1C)C(=O)c1ccccc1C2=O	none
Cc1c(OC(C)C(=O)NCC(O)c2ccccc2)ccc2c3c(c(=O)oc12)CCC3 (stereo not drawn)	none
NS(=O)(=O)c1ccc(CCNc2ncnc3sccc23)cc1	COUP-TFII inh 53 | Gal4-VP16 ctr inactive | COUP-TFII conf inactive
COc1ccc(NC(=O)/C=C/c2ccc(S(=O)(=O)N3CCOCC3)cc2)cc1	none
NC(=O)c1cccc(-c2coc3c(C(=O)NCc4cccnc4)cccc23)c1	none
Cc1nn(C)c(C)c1CN(Cc1nc(CCC(C)C)no1)C(C)C	COUP-TFII inh 66 | Gal4-VP16 ctr inactive | COUP-TFII conf 62
COC(=O)[C@]12CCCCC=C1N(CCc1ccc(OC)c(OC)c1)C(=O)[C@H](CC(=O)NCc1cccc3ccccc13)C2	none (no result: SRC1 inh, NCOA3 inh)
COc1ccc(-n2c(C)c(C(C)=O)c3cc(O)ccc32)cc1	SRC1 inh 68, COUP-TFII inh 44 | Gal4-VP16 ctr inactive | COUP-TFII conf inactive
Cc1ccc2c(c1)nnn2C1CCN(S(=O)(=O)c2ccc(C(=O)N3C(C)CCCC3C)cc2)CC1 (stereo not drawn)	COUP-TFII inh 42 | Gal4-VP16 ctr inactive | COUP-TFII conf 55
O=C(C[n+]1ccc(C(=O)NCc2ccccc2)cc1)c1ccc2c(c1)OCCO2	none
O=C(Nc1ccc(CN2CCS(=O)(=O)CC2)cc1)c1ccc(F)cc1	none
O=C(O)c1ccc(S(=O)(=O)N2CCCc3ccccc32)cc1	none
CCn1c(C)cc(C(=O)CN2C(=O)c3ccccc3S2(=O)=O)c1C	COUP-TFII inh 41 | Gal4-VP16 ctr 41 | COUP-TFII conf 72
COc1cc2c(cc1OC)C(c1ccc(-c3cc(Cl)ccc3Cl)o1)=NCC2	none (no result: SRC2 inh, COUP-TFII inh)
Cc1cc(C(=O)COC(=O)c2ccccc2O)c(C)n1Cc1cccs1	SRC1 inh 90, NCOA3 inh 87, SRC2 inh 86, COUP-TFII inh 97, LRH-1 inv ag 94 | Gal4-VP16 ctr 81 | COUP-TFII conf 104
O=C(Nc1nc2cc3c(cc2s1)OCCO3)C1=COCCO1	NCOA3 inh 65, SRC2 inh 68, COUP-TFII inh 81 | Gal4-VP16 ctr 56 | COUP-TFII conf 77
Cc1[nH]c2ccccc2c1CC(=O)Nc1ccc(Nc2cccnc2)c(Br)c1	none (no result: SRC1 inh, NCOA3 inh, LRH-1 inv ag)
O=C(NCc1cccc(Cl)c1)c1cccc2c(-c3cccnc3)coc12	COUP-TFII inh 41.7 | Gal4-VP16 ctr inactive | COUP-TFII conf inactive
COc1ccc(CCNC(=S)c2ccccc2)cc1OC	COUP-TFII inh 38 | Gal4-VP16 ctr inactive | COUP-TFII conf inactive
CN1CCCC2(CCCN(Cc3nc(Cc4cccc(C(F)(F)F)c4)no3)C2)C1 (stereo not drawn)	none
COc1ccc(C(=O)Nc2ccc(NC(=O)c3ccccc3)cc2)cc1S(=O)(=O)N1CCOCC1	none
Cn1cc(S(=O)(=O)N2CCc3ccccc32)cc1C(=O)NC(C)(C)C	COUP-TFII inh 59 | Gal4-VP16 ctr inactive | COUP-TFII conf 45
COc1cccc(OCc2cc(C(=O)N3CCC(c4ccncc4)CC3)no2)c1	COUP-TFII inh 48.9 | Gal4-VP16 ctr inactive | COUP-TFII conf inactive
COc1ccc(NC(=O)CN(C)C(=O)c2cccc(S(=O)(=O)N3CCN(Cc4ccccc4)CC3)c2)cc1	none (no result: SRC2 inh, COUP-TFII inh)
